Results filed as inconclusive are left out. Activity calls are given as the source filed them. How the source made its calls: active means hit-call score of the fitted dose curve at least 0.9, where 1 is the maximum; inconclusive means response in the unintended direction; inactive means score below 0.9.
Experiment: ACEA_ER_80hr: ACEA Biosciences xCELLigence Real-Time Cell Analysis on Estrogen Receptor Agonism for Proliferation (AID 2282667)
Details: T47D proliferation, impedance (xCELLigence), 80 h
Procedure: ACEA_ER is a cell-based, single-readout assay that uses T47D, a human breast cell line, with measurements taken at 80 hours after chemical dosing in a 96-well plate, although TO2 (mc0.srcf) used a 384-well plate. Differences in plate size can be ignored given data normalization.ACEA_ER_80hr is one of two assay component(s) measured or calculated from the ACEA_ER assay. It is designed to make measurements of real-time cell-growth kinetics, a form of growth reporter, as detected with electrical impedance signals by Real-Time Cell Electrode Sensor (RT-CES) technology.Data from the assay component ACEA_ER_80hr was analyzed into 1 assay endpoint. This assay endpoint, ACEA_ER_80hr_Positive, was analyzed in the positive analysis fitting direction relative to DMSO as the negative control and baseline of activity. Using a type of growth reporter, measures of the cells for gain-of-signal activity can be used to understand the signaling at the pathway-level as they relate to the gene ESR1. Furthermore, this assay endpoint can be referred to as a primary readout, because this assay has produced multiple assay endpoints where this one serves a signaling function. To generalize the intended target to other relatable targets, this assay endpoint is annotated to the nuclear receptor intended target family, where the subfamily is steroidal.
The xCELLigence system Multi-E-Plate stations were used to measure the time-dependent response to chemicals. Each compound was tested in an eight-point, 1:4 serial dilution series starting at a maximum final concentration of 100 uM. A maximum starting concentration of 0.5% DMSO was present in the 100 uM chemical samples and was diluted along with the test article dilution series. The screen was performed in biological duplicate using two separate, 96-well, E-Plates 96 for each dilution series (n = 2). Positive controls (MG132 and E2) and a negative control (assay media) were tested in quadruplicate on each testing plate. […] Reference compounds were tested with 8 concentrations with 1:5 serial dilutions. All screening was carried out by ACEA Biosciences, Inc. (San Diego, CA). T-47D cells purchased from ATCC were maintained in RPMI1640 media supplemented with 10% characterized fetal bovine serum (FBS). […] Cells were then detached and seeded in E-Plates 96 in assay medium. After overnight monitoring of growth once every hour, compounds were added to […] cells and remained in the medium until the end of the experiment. Cellular responses were then recorded once every 5 min for the first 5 h, and once every hour for an additional 100 h.

Structure (SMILES) | AC50 | outcome
CCCc1ccc(O)cc1 | 50000 nM (active) | –
CCCCCCCCCCOC(=O)c1ccccc1C(=O)OCCCCCCCC | – | inactive
NC(=O)c1cnccn1 | – | inactive
C=C(F)C(=O)OC(C(F)(F)F)C(F)(F)F | – | inactive
CC(=O)c1ccc2ccccc2c1 | – | inactive
C=CC(O)CCCCC (stereo not given) | – | inactive
Cc1cc(O)c2c(c1)C(=O)c1cc(O)cc(O)c1C2=O | 493 nM (active) | –
CC1=CCC(C(C)(C)O)CC1 (stereo not given) | – | inactive
CCCO[Si](OCCC)(OCCC)OCCC | – | inactive
CCCc1ccc(N)cc1 | – | inactive
CCC(C)C1CCCCC1=O (stereo not given) | – | inactive
CCC(C)(C)C1CCC(OC)CC1 (stereo not given) | – | inactive
C=CC(C)CCCC(C)(C)O (stereo not given) | – | inactive
c1ccc(Sc2ccccc2)cc1 | – | inactive
CCOC(=O)CC(C)C | – | inactive
CCCCCCCCCCO[C@@H]1O[C@H](CO)[C@@H](O)[C@H](O)[C@H]1O | – | inactive
CC(C)Cc1ccc(C(C)C(=O)O)cc1 (stereo not given) | – | inactive
CCC(=O)OC/C=C(\C)CCC=C(C)C | 91.6 nM (active) | –
CC(=O)c1cccnc1 | – | inactive
COc1cc(OC)c2ccc(=O)oc2c1 | – | inactive

Structure (SMILES) | AC50 | outcome
CC1=CC(=O)[C@H]2C[C@@H]1C2(C)C | – | inactive
c1ccc(OCCOc2ccccc2)cc1 | – | inactive
CCOC(=O)C(=O)OCC | – | inactive
CCOCC(C)O (stereo not given) | – | inactive
CC(C)=CCCC(C)=CC(=O)O | – | inactive
[Cl][Dy]([Cl])[Cl] | 43 nM (active) | –
NC(=O)c1cccnc1 | – | inactive
CC/C=C/CCCCCCCCCCOC(C)=O | – | inactive
CCC=C(C)C=O | – | inactive
O=c1cc(-c2ccc(O)cc2)oc2cc(O)cc(O)c12 | 1330 nM (active) | –
C1COCO1 | – | inactive
[O-]/[N+](=N\O)c1ccccc1 | – | inactive
NC(N)=NC(N)=NCCc1ccccc1 | – | inactive
CCCCCCCCOS(=O)(=O)O | – | inactive
Cc1ccncc1 | – | inactive
CC1=CC[C@@H](C(C)(C)O)CC1 | – | inactive
C1CCCNCC1 | – | inactive
C=C(C)C(=O)OCCN(C)C | – | inactive
CC(=O)CC(=O)N(C)C | – | inactive
CCOc1ccc(NC(C)=O)cc1 | – | inactive

From PubChem BioAssay (EPA / NIEHS)
